Laboratory results from PubChem BioAssay.

Experiments:
[1] = NFkB reporter suppression in cystic fibrosis bronchial cells – cell-based, uHTS hits, panel, cytotoxicity readout, dose response (AID 624344); settings: CF bronchial epithelial cells, PAF-induced NFkB reporter inhibition, with PAF, run 1; at 79 µM (top of the series) unless noted
[2] = as above; settings: CF bronchial epithelial cells, PAF-induced NFkB reporter inhibition, with PAF, run 2; at 79 µM (top of the series) unless noted

Structure (SMILES)	inhibition [1]	inhibition [2]
Cc1c(-c2ccccc2)oc2c(C(=O)N3CCN(c4ccc([N+](=O)[O-])cc4)CC3)cccc2c1=O	105%	93.8%
CC1(C)CC(=O)C=C(NC2=CC3OC(c4ccccc4)OCC3OC2=O)C1 (stereo not given)	103%	114%
Nc1ncnc(N2CCc3ccccc32)c1[N+](=O)[O-]	115%	103%
Cc1ccc(S(=O)(=O)CC(CN2CCCCC2)N2CCCCC2)cc1 (stereo not given)	102%	109%
CCOC(=O)[C@@H]1[C@H]2COc3ccc(Br)cc3[C@H]2N2C(=O)N(c3ccc(C)cc3)C(=O)[C@]12C	14.6%	35.9%
CCOC(=O)C1=C(CC)Nc2ccccc2N=C1NC(=O)c1oc2ccccc2c1C	111%	91.5%
COc1cc(-c2cc(C(=O)Nc3ccc(S(=O)(=O)NCc4ccco4)cc3)c3ccccc3n2)cc(OC)c1OC	109%	102%
Cc1ccc(-c2onc3ccc(C(=O)/C=C/N(C)C)cc23)cc1	101%	113%
CC(=O)Nc1nc(C)c(-c2csc(Nc3cccc(C(C)=O)c3)n2)s1	105%	101%
O=C(c1nnsc1S(=O)c1ccc(Cl)cc1)N1CCOCC1 (stereo not given)	95.6%	110% [at 19.8 µM]
COc1cc2c(Cc3ccccc3)cncc2cc1O	107%	96.3%
Cn1c(Sc2ccc(Br)cc2)c(C=O)c2ccccc21	108%	112%
CCCCCCc1cc2cc(S(=O)(=O)c3ccc(F)cc3)c(=O)oc2cc1O	103%	87.3%
C=CCN(CC=C)c1ncnc2[nH]ncc12	99.9%	109%
COc1cccc(N2CCN(c3c(C#N)c(C(F)(F)F)nn3C)CC2)c1	111%	94.2%
Cc1ccc(NC(=O)c2ccccc2NS(=O)(=O)c2ccc(Cl)s2)cc1S(=O)(=O)N1CCOCC1	111%	95.3%
Cc1nc2sc(C(N)=O)c(N)c2c2c1CCCC2	116%	104%
OCCN1CCN(c2ncnc3ccc(Br)cc23)CC1	95.4%	107%
CCc1nc(Cl)c(C#N)c2c1CCCC2	112%	105%
O=[N+]([O-])c1cccc(NC(=S)Nc2nc(-c3ccccc3Cl)cs2)c1	108%	99.8%
Cc1ccc(-c2cc(C(=O)N(C)Cc3cnn(C)c3C)c3cc(Br)ccc3n2)cc1	109%	102%
CCOc1cc2c(cc1O)C(=NO)CC1C2CCC2(C)C(O)CCC12 (stereo not given)	103%	112%
Nc1nc(/C=C/c2cccnc2)nc(-c2ccccc2O)n1	100%	110%

Structure (SMILES)	inhibition [1]	inhibition [2]
Cc1ccc(Sc2c(C=O)c3ccccc3n2C)cc1	105%	104%
O=C1C=C(NC2=CC3OC(c4ccccc4)OCC3OC2=O)CCC1 (stereo not given)	103%	111%
NC(N)=NN=C(c1ccc(F)cc1)c1ccc(C(F)(F)F)cc1	108%	117%
COc1ccc(-c2nc(N3CCOCC3)nc3n[nH]c(N)c23)cc1	117%	104%
Oc1ccc(Nc2ncnc3scc(-c4ccccc4)c23)cc1	56%	41%
O=C1/C(=C/c2cccnc2)CCc2c1[nH]c1ccccc21	103%	109%
CC(=O)c1c(C)n(-c2ccccc2)c2ccc(O)cc12	90.8%	91.5%
C=C(c1ccc2nc(NC(=O)OC)[nH]c2c1)c1cccs1	101%	110%
Cc1ccc(-c2c(C#N)c(N)n3c(nc4ccccc43)c2C#N)cc1	109% [at 39.5 µM]	50.7%
Brc1ccc2ncnc(NCc3ccco3)c2c1	109%	105%
COc1ccc(Nc2nccc(-c3cccc(N)c3)n2)cc1	103%	117%
C=CCOc1c(OC)cc(/C=N/Nc2cccc(C(=O)O)c2)c(Br)c1Br	103%	105%
COc1ccc2nc(Nc3nc(CSc4nc5ccccc5[nH]4)cc(=O)[nH]3)nc(C)c2c1	108%	102%
CC1(Cc2ccc(Cl)cc2)C(=O)Nc2ccc(-c3cccnc3)cc21 (stereo not given)	107%	102%
CC(=O)NC(CC(C)C)C(=O)NC(Cc1ccccc1)C(=O)CCl (stereo not given)	97.3%	104%
CC1CCN(Cc2c(C(=O)N/N=C/c3ccc(C(C)(C)C)cc3)nnn2-c2nonc2N)CC1	98.1%	108%
CCOC(=O)c1[nH]c(C)c(C(=O)N2CCc3ccccc32)c1C	34.1%	43.6%
c1ccc2c(-c3cncc4ccccc34)cncc2c1	110%	99.8%
CS(=O)(=O)Nc1ccc(-c2cnc3cccnn23)cc1	95.8%	102%
COc1ccc(-n2ncc3c(N4CCN(Cc5ccccc5)CC4)ncnc32)cc1	113%	102%
O=C(Nc1ccccc1)c1cc2ccccc2c(=O)s1	50.8%	85.2%
Cc1cccc(NC(=O)Nc2ccc(C#N)cc2)n1	103%	113%
Nc1ncc(-c2ccccc2)c(-c2ccc(O)cc2O)n1	100%	112%

Structure (SMILES)	inhibition [1]	inhibition [2]
Oc1ccc(C[C@H]2CNC(=S)N2CC2CCCN2C[C@H](Cc2ccc(O)cc2)N2C[C@H](Cc3ccc(O)cc3)N(CC3CCCCC3)C2=S)cc1 (stereo not given in full)	101%	105%
COc1cc(CCc2ccccc2)c(C(=O)O)c(O)c1C/C=C(/C)CCC=C(C)C	104%	114%
CN(CCC#N)C(=O)COC(=O)c1ccccc1C(=O)c1ccc(Cl)c([N+](=O)[O-])c1	96.7%	105%
CCc1cc(SC#N)cc(C)c1NC(=O)CCl	107%	99.9%
CC1=C(/C=C/C(C)=C/C=C/C(C)=C\C(=O)O)C(C)(C)CCC1	100%	71.7%
Cc1c(Cl)cccc1NC(=O)CSc1nc2ncc(Cl)cc2[nH]1	98.5% [at 19.8 µM]	98.7%
Cc1ccc(NC(=O)/C=C/c2ccco2)nc1	95.8%	99.8%
COc1ccc(-c2cc(NC=O)c3ncc(-c4ccc(OC)c(OC)c4)n3c2)c(OC)c1	95.1%	86.2%
CCCNC(=O)COC(=O)c1ccccc1C(=O)c1ccc(Cl)c([N+](=O)[O-])c1	96.2%	99.9%
Cc1ccc(C(=O)Nc2cccc(C(F)(F)F)c2)cc1NC(=O)c1ccno1	86.8%	111%
NS(=O)(=O)c1ccc(CCNC(=O)c2ccc(C#CC3(O)CCCCC3)cc2)cc1	105%	102%
COc1ccc(-c2oc3ccc(-c4ccc(OC)nc4)cc3c2C#CC2(O)CCCCC2)cc1	103%	103%
COc1cccc(-c2ccc3ncnc(NCc4cccc(C)c4)c3c2)c1	118%	104%
O=Nc1c(O)n(Cc2c(Cl)cccc2Cl)c2ccccc12	103%	115%
CC(=O)c1cccc(NC(=O)COC(=O)c2ccc(S(C)(=O)=O)c([N+](=O)[O-])c2)c1	92.5%	93.4%
O=S(=O)(Nc1nc2ccccc2nc1N1CCN(c2ccccc2F)CC1)c1ccc(Cl)cc1	96.7%	111%
C/C=C/COC(=O)c1[nH]c2c(c1C)C(=O)CC(c1ccco1)C2 (stereo not given)	106%	92.9%
CC1(Cc2ccc(F)cc2)C(=O)Nc2ccc(-c3cccnc3)cc21 (stereo not given)	98.2%	108%
Cc1cccc(CS(=O)(=O)c2ncc(Cl)c(C(=O)NCc3ccccc3)n2)c1	92.1%	88.2%
COC(=O)c1c(C)n(-c2ccc(OC)cc2)c2ccc(O)cc12	103%	94.9%
COc1cccc(-c2ccc3ncnc(NCc4ccc5c(c4)OCO5)c3c2)c1	97.6%	113%
Nc1cc2c(cc1Br)-c1ccccc1C2=NO	93.5%	106%
CCc1ccccc1NC(=O)CN(C)C(=O)Cn1ncc(Cl)c(Cl)c1=O	102%	101%

Structure (SMILES)	inhibition [1]	inhibition [2]
c1cc(-c2cnc3cccnn23)c2cccnc2c1	114%	105%
CC(=O)c1c(O)cc(O)c(C(C)=O)c1O	110%	101%
C=CCn1cnc2c(c1=O)c1nc3ccccc3nc1n2/N=C/c1cc(OC)c(OC)c(OC)c1	109%	102%
Cc1ccc(S(=O)(=O)/N=C(\CCl)N2CCOCC2)cc1	110%	102%
NC(=O)c1sc2nccc(Nc3ccccc3)c2c1N	117%	103%
CCCCCc1cc(O)c2c(C)cc(=O)oc2c1	112%	99.4%
CCN1CCN(Cc2ccc(NC(=O)c3ccc(C)c(NC(=O)c4cc(-c5ccc(Br)cc5)n[nH]4)c3)cc2C(F)(F)F)CC1	102%	112%
Cc1ccnc(NC(=O)CCCOc2cc(=O)n(C)c3ccccc23)c1	105%	112%
CN(C)CCCN(C(=O)CCOc1ccccc1)c1nc2ccc(F)cc2s1	101%	105%
O=C(Nc1cccc(S(=O)(=O)N2CCCCC2)c1)Nc1ccc(Cl)cc1Cl	103%	117%
C=CC(=O)Nc1cccc(Oc2ncnc3[nH]cc(-c4cnc5ccccc5c4)c23)c1	102%	109%
COc1ccc(-c2nc(NC(=O)c3ccc(OCC(=O)Nc4ccc(F)cc4)c(OC)c3)sc2C)cc1	91.7%	96.2%
Cc1nn(-c2nccs2)c2c1C(=O)CC(C)(C)C2Br (stereo not given)	108%	115%
CC(C)C[C@H](CO)Nc1nc(Nc2cccc(Cl)c2)c2ncn(C(C)C)c2n1	112%	100%
COC(=O)C1=C(C(=O)OC)[C@@H]2N(Cc3ccccc3)c3ccccc3[C@@]23C[C@@H](C(=O)OC)N(C(=O)c2ccc(Br)cc2)C3=N1	101%	110%
Clc1ccccc1C1=Nn2c(nnc2-c2ccncc2)SC1	109%	100%
Cc1ccc(S(=O)(=O)Nc2cccc3cccnc23)c([N+](=O)[O-])c1	101% [at 39.5 µM]	94.2% [at 39.5 µM]
COCc1cc(S(=O)c2ccc(Cl)cc2)nc(C)n1 (stereo not given)	103%	105%
O=c1cc(-c2ccccc2Cl)oc2cc(O)cc(O)c12	85.2%	93.7%
CCC(=NCCc1c(C)[nH]c2ccc(C)cc12)C1=C(O)CC(c2ccccc2)CC1=O (stereo not given)	82.1%	92%
O=C(N/N=C/c1ccccc1Cl)c1[nH]c2ccc(Br)cc2c1-c1ccccc1	105%	109%
